Several values for one entry are separate records, joined by “and”; a condition that tells them apart may be missing. Equal entries are not always repeated. Activity calls are given as the source filed them. How the source made its calls: active means hit-call score of the fitted dose curve at least 0.9, where 1 is the maximum; inactive means score below 0.9.
Read-out: Monocyte Chemoattractant Protein-1 (MCP1), CCL2 (gene 6347)
Test: BSK_IMphg_MCP1: BioMAP Diversity Plus: IMphg Assay for Monocyte Chemoattractant Protein-1 (MCP1) Biomarker Activity (AID 2284253)
Conditions: primary human endothelial cells with macrophages
Protocol: BSK_IMphg is a cell-based, multiplexed-readout assay that uses venular endothelial cells and macrophages, a human vascular primary cell, with measurements taken at 24 hours after chemical dosing in a microplate: 96-well plate.BSK_IMphg_MCP1 is an assay component measured in the BSK_IMphg assay. It measures MCP-1 antibody related to regulation of gene expression using ELISA technology.Data from the assay component BSK_IMphg_MCP1 was analyzed at the endpoint, BSK_IMphg_MCP1, in the positive analysis fitting direction relative to DMSO as the negative control and baseline of activity. Using a type of binding reporter, gain or loss-of-signal activity can be used to understand protein changes. To generalize the intended target to other relatable targets, this assay endpoint is annotated to the 'cytokine' intended target family, where the subfamily is 'chemotactic factor'.
The levels of cell surface (or secreted, indicated by the prefix "s") biomarker endpoints were measured by ELISA. Overt cytotoxicity to cells in confluent adherent cultures (all systems other than the BT system) was assessed by measuring total protein levels using sulforhodamine B (SRB) staining in parallel cultures at the time of biomarker measurements, indicated as SRB endpoints. For proliferation assays for adherent cell types, individual cell types are cultured at sub-confluence and relative cell numbers quantified by SRB staining at time points optimized for each system (48 h: 3C and CASM3C systems; 72 h: BT and HDF3CGF systems; 96 h: SAg system). SRB was performed by staining cells with 0.1% SRB after fixation with 10% TCA and reading wells at 560 nm.Viability and proliferation of PBMC (T cells) was quantified by Alamar Blue reduction for the SAg and BT systems. For PBMC viability (referred to as PBMC Cytotoxicity within the assay endpoint names), cells were plated (75,000/well in a 96-well plate) and then chemical samples added for 1 h before addition of activators, SEB and TSST-1 (20 ng/mL final concentration each). Cells were incubated for 90 h. Then, Alamar Blue (20 uL/well) (Invitrogen, Cat DAL1100) was added for 6 h, and the plates were read with a fluorescence microplate reader at 546/580 nm (excitation/emission). For PBMC proliferation, cells were plated and activated as above but incubated for only 16 h prior to addition of Alamar Blue. Plates were read after 6 h.

| Compound | outcome | AC50 |
| --- | --- | --- |
| CN(Cc1cnc2nc(N)nc(N)c2n1)c1ccc(C(=O)N[C@@H](CCC(=O)O)C(=O)O)cc1 | inactive | – |
| O=P(O)(O)CCC(F)(F)C(F)(F)C(F)(F)C(F)(F)C(F)(F)C(F)(F)F | inactive | – |
| OCC(F)(F)C(F)(F)C(F)(F)C(F)(F)C(F)(F)C(F)(F)C(F)(F)C(F)(F)C(F)(F)C(F)(F)C(F)(F)F | inactive | – |
| O=P(O)(O)CCC(F)(F)C(F)(F)C(F)(F)C(F)(F)C(F)(F)C(F)(F)C(F)(F)C(F)(F)F | inactive | – |
| O=C(CC(=O)C(F)(F)C(F)(F)C(F)(F)F)c1cccs1 | – | 27.7 µM (active) and 25.5 µM (active) |
| O=C(O)CCC(F)(F)C(F)(F)C(F)(F)C(F)(F)C(F)(F)F | inactive | – |
| C=CC(=O)OCCC(F)(F)C(F)(F)C(F)(F)C(F)(F)C(F)(F)C(F)(F)C(F)(F)C(F)(F)F | inactive | – |
| O=C(O)CCC(F)(F)C(F)(F)C(F)(F)C(F)(F)C(F)(F)C(F)(F)F | inactive | – |
| O=S(=O)(O)C(F)(F)C(F)(F)C(F)(F)C(F)(F)C(F)(F)C(F)(F)C(F)(F)C(F)(F)C(F)(F)C(F)(F)F | inactive | – |
| CN(CCO)S(=O)(=O)C(F)(F)C(F)(F)C(F)(F)C(F)(F)C(F)(F)C(F)(F)C(F)(F)C(F)(F)F | inactive | – |
| O=C(O)C(F)(F)OC(F)(F)C(F)(F)OC(F)(F)C(F)(F)OC(F)(F)C(F)(F)C(F)(F)C(F)(F)F | – | 38.2 µM (active) and 24 µM (active) |

Source: PubChem BioAssay (EPA / NIEHS)
